ChEMBL document CHEMBL4513216, “Probing the Open Global Health Chemical Diversity Library for Multistage-Active Starting Points for Next-Generation Antimalarials” (ACS Infect Dis, 2020)
About 8,600 (12%) of roughly 69,000 compounds showed an effect of 50% or more. Only a selection was taken, and strong results are over-represented in it overall.

Test system: Plasmodium berghei
Experiment: Screen against P. berghei liver stage (PbLuc), transformed with Luciferase, at 10uM
Assay type: functional, HepG2
Conditions: tested at 10 uM

| SMILES | INHIBITION |
| --- | --- |
| CC(Cn1cccn1)NCCCc1nc(-c2cccs2)no1 (stereo not drawn) | 10% |
| CN(Cc1cccc(F)c1)C(=O)CN1CCOC(Cn2cccn2)C1 (stereo not drawn) | -14.8% |
| CC(=O)NCc1ccc(C(=O)N2CCCC2c2cnn(C)c2)o1 (stereo not drawn) | -1.88% |
| COCCN1CCC(CN(CC2CCCO2)C(=O)Cc2cccs2)CC1 (stereo not drawn) | 4.35% |
| Cc1cccc(CN2CCCCC2c2n[nH]cc2-c2cc(C)no2)c1 (stereo not drawn) | 31.3% |
| O=C(c1cc(=O)c(OCc2ccccc2F)co1)N1CCCC1 | -51.9% |
| N#Cc1ccc(OC2CCN(C(=O)c3ccccc3Cl)CC2)nc1 | 7.44% |
| CCN(Cc1ccncc1)C1CCCN(C/C=C/c2ccc(F)cc2)C1 (stereo not drawn) | 55.9% |
| Cn1nc(CN2CCC(c3ccncc3)CC2)c2c(Cl)cccc21 | -18.1% |
| COc1ccc(C(C)NCc2cccs2)cc1Cn1cccn1 (stereo not drawn) | 10.6% |
| Cc1nnc([C@@H]2CC[C@@H]3[C@@H](CCN3S(=O)(=O)c3cccnc3)O2)o1 | 14.2% |
| Cn1c(N2CCOCC2)nc2cc(C(=O)N[C@@H]3CC[C@@H](N)C3)ccc21 | 33.4% |
| Cc1cc(C2CCCN2CC(=O)N(CCC#N)c2ccccc2F)on1 (stereo not drawn) | 26.8% |
| Cc1nc(CN2CCO[C@@H]3CN(Cc4ccsc4)C[C@@H]3C2)cs1 | 22.5% |
| COCc1ccccc1C(=O)N1CCCC1Cn1nc(C)cc1C (stereo not drawn) | -72.745% |
| CC(C)N1CCCC1c1cc(C(F)(F)F)[nH]n1 (stereo not drawn) | -7.7% |
| Cc1ccc(S(N)(=O)=O)cc1C(=O)NC1CCN(C2CC2)CC1 | -10.9% |
| NC(=O)C1CN(c2ccc(F)cc2)CCN1 (stereo not drawn) | 25.8% |
| Cc1nc2sccn2c1C(=O)N1CCc2[nH]cnc2C1 | 58.3% |
| CCc1nc(CC)n(CC(=O)NCc2cccc(C)c2)n1 | 13% |
| CCc1[nH]c2c(CNC(=O)C3CCN(C)C3)cc(C)cc2c1C (stereo not drawn) | 14.9% |
| O=C(NCCNc1ncccn1)C1CCN(C(=O)c2ccoc2)CC1 | -2.53% |
| CCc1ncnc2c1CCN(CC(=O)N(C)C)CC2 | 30.3% |
| Cc1cc(NC(=O)NC(C)(C)c2nc(C)c(C)s2)no1 | 29.1% |
| Cc1oncc1C(=O)N1CC[C@H]2[C@@H]1CCC(=O)N2CC1CC1 | 55.4% |
| CC(C(=O)N1CCCN(c2ccccc2C#N)CC1)n1cccn1 (stereo not drawn) | -6.44% |

| SMILES | INHIBITION |
| --- | --- |
| COc1ccc(CN(C)Cn2cc(C)n(-c3cc(C)on3)c2=O)cc1 | 19.3% |
| CN(Cc1ccco1)C(=O)C1CSCN1C(=O)c1cccs1 (stereo not drawn) | -31.8% |
| Cc1cc(C(=O)Nc2cccn(Cc3ccccc3)c2=O)no1 | -85.8% |
| CN(C)S(=O)(=O)N1C[C@@H]2C[C@H](C(=O)Nc3ccccc3)[C@H](C1)O2 | -22.5% |
| CC(C)(C)C(=O)N1CCC2(CNS(=O)(=O)c3cnccc3O2)C1 (stereo not drawn) | 53.2% |
| CNC(=O)C1CCN(Cc2nc(-c3ccc(SC)cc3)oc2C)C1 (stereo not drawn) | -2.5% |
| CCc1nc(C)c(C(=O)NCCNc2ncccc2C#N)s1 | 2.3% |
| O=C(Nc1ccccc1)c1nn(C2CCS(=O)(=O)C2)c2c1CCCC2 (stereo not drawn) | 66.3% |
| CNC(=O)CN1CCC(c2cc(OC)cc(OC)c2)C1 (stereo not drawn) | 45.1% |
| CCC1c2ccsc2CCN1C(=O)NCc1ccnc(N(C)C)c1 (stereo not drawn) | -0.44% |
| CCc1nc(C2CCCN2CCCc2nc3ccccc3o2)no1 (stereo not drawn) | 62.6% |
| O=C(CN1C[C@@H]2CC[C@H]1CN(Cc1ccccn1)C2)Nc1ccccc1 | 43.7% |
| N#Cc1cnc(NCc2cccc(C(=O)N3CCCC3)c2)c(Cl)c1 | 57.5% |
| CS(=O)(=O)NC1CCCN(C(=O)NCc2cccc(F)c2)C1 (stereo not drawn) | 29.4% |
| Cc1cc(N2CCC(N(C)Cc3cccnc3)C2=O)n(C)n1 (stereo not drawn) | 59.3% |
| Cc1cc(C)nc(N2C[C@H]3OC(=O)N(CCc4cccc(Cl)c4)[C@H]3C2)n1 | -17.8% |
| O=C(O)CC1COCCN1Cc1ccccc1-c1ccccc1 (stereo not drawn) | -4.56% |
| COCC(=O)N1Cc2nccn2CC(COc2cccnc2)C1 (stereo not drawn) | 29.3% |
| OCc1cn(CC2CCN(C3CCSC3)CC2)nn1 (stereo not drawn) | -14.1% |
| c1c[nH]c(-c2cn(CCSc3cnn[nH]3)nn2)n1 | 33.2% |
| COc1ncc(CN2CCCC(c3[nH]ncc3S(C)(=O)=O)C2)cn1 (stereo not drawn) | 7.05% |
| CCOCCc1nc(Cc2ccccc2)n[nH]1 | 10.3% |
| c1ccc(CN2CCC3(CC2)CN(c2ccccn2)CCO3)nc1 | -6.97% |
| CCOc1cc([C@@H]2N[C@H](c3nccs3)Cc3ccsc32)ccc1OC | 25.05% |
| CCc1oc(C(=O)NCCSc2ncn[nH]2)cc1CN1CCCC1 | 37.9% |
| COCCN1CCC(NCc2ccc(C#N)cc2)C1 (stereo not drawn) | 57.4% |

| SMILES | INHIBITION |
| --- | --- |
| CC(C)N1CCO[C@@H]2CN(C(=O)Cc3cccs3)CC[C@@H]2C1 | 59.3% |
| CC1CN(C)CCN1C(=O)c1ccn(-c2cccc(F)c2)n1 (stereo not drawn) | 51.1% |
| CC(=O)N1Cc2ccccc2OC2(CCN(C(=O)C3CC3)CC2)C1 | 37.8% |
| Fc1ccc(-c2nnc(CN3CCCC(Cn4cncn4)C3)o2)cc1 (stereo not drawn) | -105% |
| Cc1nccn1-c1ccc(C(C)NCc2ncc[nH]2)cc1 (stereo not drawn) | 50% |
| COC(=O)c1cccc(C(=O)N2CCCC(n3cncn3)C2)c1 (stereo not drawn) | 15.5% |
| Cc1cc(C(=O)N2CCCCC2c2nc(C)cs2)[nH]n1 (stereo not drawn) | 35.7% |
| O[C@@H]1C[C@H]2CN(Cc3ccsc3)[C@@H](Cc3ccccc3)CN2C1 | 39.3% |
| O=C(CCOc1ccc(Cl)cc1)N1CCN(c2cnccn2)CC1 | 3.19% |
| c1cncc(CN2CCc3ncnc(NCCc4c[nH]cn4)c3CC2)c1 | 38.3% |
| Cc1cc2c(cc1C)OC1(C=C2)CCN(CC(=O)N2CCOCC2)CC1 | 19.5% |
| COc1nn(C)cc1C(=O)NCC1(O)CCc2ccccc2C1 (stereo not drawn) | 36.5% |
| COc1cc(NC2CCCN(c3ncccn3)C2)cc(OC)c1 (stereo not drawn) | 23.1% |
| CC(C)n1nc2c(cc1=O)CN(c1ncnc3sccc13)CC2 | 88.5% |
| Cc1nn(C)c(C)c1C(=O)N1CCOCC1CC(=O)c1ccco1 (stereo not drawn) | 17.4% |
| Cc1ccc(CN(C)c2cc(N3CCCC3CO)ncn2)s1 (stereo not drawn) | -21.4% |
| CCc1noc(CCC(=O)N[C@@H]2CC[C@@H](n3ccnc3C)[C@@H]2O)n1 | 56.8% |
| Cc1cccn2cc(C[S+]([O-])Cc3noc(C(C)C)n3)nc12 (stereo not drawn) | -9.51% |
| Cc1ccc(C(=O)NC(C)Cn2cccn2)c(=O)[nH]1 (stereo not drawn) | 42.6% |
| O=S(=O)(c1cccs1)N1Cc2nc(CN3CCCC3)oc2C1 | 67.5% |
| O=C(c1ccncn1)N1CCC[C@]2(C[C@@H](OCC3CC3)CO2)C1 | 42.7% |
| COC(=O)c1ccc(N2CCN(C(=O)C3CC3)C(C)C2)cc1 (stereo not drawn) | 31.6% |
| CCSC1=Nc2c(cnn2-c2ccc(Cl)cc2)C2=NCCCN12 | -37.1% |
| CSCC(C)(O)CNC(=O)c1ccc(Br)cc1F (stereo not drawn) | -59.2% |
| Cc1ccc2c(c1)C(=O)NCC1(CCN(C(=O)c3cnccn3)CC1)O2 | -32.2% |
| Cc1cnn(CCNCC(=O)N2CCN(c3ncccn3)CC2)c1 | 25.1% |

| SMILES | INHIBITION |
| --- | --- |
| CN(C)CCOCc1nnc2n1CCN(CC1CC1)CC2 | 36.2% |
| Cc1cc(C(=O)NCc2ccc(F)cc2)nc(C2CCCN2C)n1 (stereo not drawn) | -3.31% |
| CCc1nc(CN2CCCN(Cc3nnc(C4CC4)o3)CC2)no1 | 37.9% |
| CC(C)CNC(=O)c1nc2c(s1)CCN(C(=O)c1cccnc1)CC2 | -47.5% |
| CC(=O)c1cn(CCC(=O)N[C@@H](CC(C)C)C(=O)O)c2ccccc12 | 11.9% |
| COCCN1CCC(Nc2ccc(C#N)cc2F)CC1 | 21.7% |
| CN(CCc1cccs1)C1CCCN(Cc2noc(C3CC3)n2)C1 (stereo not drawn) | 51.8% |
| c1nc(CCC2CCCN2)cc(N2CCCOCC2)n1 (stereo not drawn) | 48.9% |
| CC(C)Nc1ncnc2c1CCN(c1cc(C(F)(F)F)ncn1)CC2 | 60.3% |
| Cc1cc(NC(C)Cn2cccn2)n2nccc2n1 (stereo not drawn) | 33% |
| Cc1ncc(CNC(C)(C)CO)c2cc(C(=O)c3ccc(Br)cc3)oc12 | 65.3% |
| Nc1nccnc1CC1CCCN(Cc2c[nH]c3ccccc23)C1 (stereo not drawn) | 24.8% |
| CC(C)C(=O)N1CCCC1C(=O)Nc1cc(C(F)(F)F)ccc1F (stereo not drawn) | 20.6% |
| Cc1cc(CN(C)C2CCCN(Cc3noc(C4CC4)n3)C2)no1 (stereo not drawn) | 53.8% |
| COCC(=O)NCc1cccc(Br)c1 | 3.81% |
| COCc1nn(C(C)C)c2c1CCN(Cc1ccc(C)o1)C2 | 58.8% |
| COC(=O)c1oc(CNC(C)(C)CO)cc1C | -3.35% |
| CCCC(=O)Nc1ccc(CC(=O)N(C)CCc2cn[nH]c2)cc1 | 17.3% |
| Fc1ccc(CN2CCn3cc(Cn4cccn4)nc3C2)cc1 | -53.6% |
| O=C1CN(C(=O)C2CCCCC2)CC(O)CN1Cc1ccco1 (stereo not drawn) | -11.1% |
| CN(C)C(=O)C1CCN(Cn2nc(-c3ccc(F)cc3)oc2=O)CC1 | 34.7% |
| COc1cccc(CNc2c(O)c(=O)c2=O)c1 | 0.207% |
| COC(=O)c1ccc(N2CCN(C(=O)c3cc(C)on3)C(C)C2)cc1 (stereo not drawn) | 54.3% |
| CC(C)C(CNC(=O)CCn1cncn1)N1CCc2ccccc2C1 (stereo not drawn) | 60.5% |
| O=C1CCOC[C@]2(CN(Cc3ccccc3)C[C@H]2c2ccccc2)N1 | 37.1% |
